From PubChem BioAssay AID1159577 (Broad Institute, 2015) come the findings set out here.

In all, about 1,300 compounds went through this assay and about 240 (18%) were called active. Roughly 8% stayed inconclusive and do not appear here. A selection follows. Results with a measured potency or affinity are listed apart. Unmarked numbers belong to inactive results. The rule behind the calls is not given here.

The experiment can be described thus: toxicity to human hepatoma HepG2 cells – cell-based, cherry-picked samples, cytotoxicity control, dose response (AID 1159577).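 Note: 0% = neutral control wells and -100% = positive control wells.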 The settings on record: HepG2 cytotoxicity counterscreen, plate reader; series mostly up to 19.5 µM; activity change, negative = cytotoxicity: at the top concentration.
Consider `C[C@H](CO)N1C[C@H](C)[C@@H](CN(C)Cc2ccc(-c3ccccc3)cc2)OCc2ccccc2-c2c(n(C)c3ccccc23)C1=O`, for which the “activity change, negative = cytotoxicity” value is -24%. Then `C[C@H]1CN([C@@H](C)CO)C(=O)c2c(c3ccccc3n2C)-c2ccccc2CO[C@@H]1CN(C)C(=O)Cc1ccccc1`, with 8.45% [at 21 µM]; and `C[C@H]1CN([C@@H](C)CO)C(=O)c2c(c3ccccc3n2C)-c2ccccc2CO[C@@H]1CN(C)C(=O)Nc1cccc(C(F)(F)F)c1`, with 2.5% [at 21 µM]. Then `C[C@@H]1CN([C@@H](C)CO)C(=O)c2c(c3ccccc3n2C)-c2ccccc2CO[C@H]1CN(C)C(=O)Nc1ccccc1C(F)(F)F`, with -28.3% [at 21 µM]; and `C[C@H](CO)N1C[C@H](C)[C@H](CN(C)S(=O)(=O)c2ccc(C(F)(F)F)cc2)OCc2ccccc2-c2c(n(C)c3ccccc23)C1=O`, with -5.43%. Take `C[C@H]1CN([C@@H](C)CO)C(=O)c2c(c3ccccc3n2C)-c2ccccc2CO[C@@H]1CN(C)Cc1ccc(-c2ccccc2)cc1`: the “activity change, negative = cytotoxicity” value is -16.6%.

As for `COc1ccc(S(=O)(=O)N2CCC3(CC2)CN(Cc2ccncc2)[C@@H](CO)c2[nH]c4cc(OC)ccc4c23)cc1`, the “activity change, negative = cytotoxicity” value is -20.5%. For `COc1ccccc1NC(=O)Nc1ccc2c(c1)OC[C@@H](C)N(Cc1ccccc1Cl)C[C@@H](C)[C@H](OC)CN(C)C2=O`, the “activity change, negative = cytotoxicity” value was -3.52%. Then `CCCN(C)C[C@@H]1Oc2cc(C#Cc3cccnc3)ccc2S(=O)(=O)N([C@@H](C)CO)C[C@H]1C`, with 10.7%; and `COc1ccc2c3c([nH]c2c1)[C@H](CO)N(Cc1cc(F)ccc1F)CC31CCN(C(=O)C2CCC2)CC1`, with 8.9%; and `C[C@H](CO)N1C[C@H](C)[C@H](CN(C)C(=O)NC2CCCCC2)OCc2ccccc2-c2c(n(C)c3ccccc23)C1=O`, with 8.48%.

Consider `CO[C@H]1CN(C)C(=O)c2cc(NC(=O)c3ccccc3F)ccc2OC[C@H](C)N(C(=O)c2ccccc2F)C[C@H]1C`, for which the “activity change, negative = cytotoxicity” value was -15.7%.

For the compound `CCC(=O)N1CC2(C1)CN(Cc1cccc(Cl)c1)[C@H](CO)c1c2c2ccc(OC)cc2n1C`, the “activity change, negative = cytotoxicity” value is 0.885% [at 21 µM].

Take `N#C[C@@H]1[C@H](c2ccccc2-c2ccccc2F)[C@H](CO)N1C(=O)C1CCOCC1`: the “activity change, negative = cytotoxicity” value was -0.432%. As for `N#C[C@@H]1[C@@H](c2ccccc2C2=CCCC2)[C@@H](CO)N1C(=O)NC1CCCC1`, the “activity change, negative = cytotoxicity” value is 1.93%.

As for `CC(C)(C)S(=O)N1Cc2cc(C(=O)NCc3ccc(Oc4ccccc4)cc3)nc(-c3cccc(-c4cccc(F)c4)c3)c2[C@@H]1CCO` (some centres undefined), the “activity change, negative = cytotoxicity” value is 6.7%. Then `COc1cccc(-c2cccc(-c3nc(C(=O)NCc4ccc(Oc5ccccc5)cc4)cc4c3[C@@H](CCO)N(S(=O)C(C)(C)C)C4)c2)c1` (some centres undefined), with 17.5%. Consider `CN(C)C(=O)c1cccc(-c2cccc(-c3nc(C(=O)NC4CCCCC4)cc4c3[C@@H](CCO)N([S@](=O)C(C)(C)C)C4)c2)c1`, for which the “activity change, negative = cytotoxicity” value is -15.1% [at 21 µM]. Then `COc1cccc(CNC(=O)c2cc3c(c(-c4cccc(-c5ccncc5)c4)n2)[C@H](CCO)N([S@@](=O)C(C)(C)C)C3)c1`, with 15.6%; and `C[C@H]1CN([C@@H](C)CO)C(=O)c2c(c3ccccc3n2C)-c2ccccc2CO[C@H]1CN(C)S(=O)(=O)c1ccc(C(F)(F)F)cc1`, with -0.676% [at 21 µM]; and `COCC(=O)N1[C@H](C#N)[C@@H](c2ccccc2-c2ccccc2)[C@H]1CO`, with -10.6%.

Turning to `COc1ccc2c3c(n(C)c2c1)[C@@H](CO)N(C(=O)c1ccc(F)cc1)CC31CN(C(=O)Nc2ccc(F)cc2)C1`, the “activity change, negative = cytotoxicity” value was 25.7%. For `COc1ccc(C#Cc2ccc3c(c2)O[C@@H](CN(C)C(=O)Nc2cccc(OC)c2)[C@@H](C)CN([C@H](C)CO)S3(=O)=O)cc1`, the “activity change, negative = cytotoxicity” value was -22.3%. In the case of `O=C(c1ccccn1)N1CC2(C1)[C@@H](c1ccccc1)[C@H](CO)N2Cc1ccc(Cl)cc1`, the “activity change, negative = cytotoxicity” value is 6.35%. Take `COc1ccc(C#Cc2ccc([C@H]3[C@H]4CN(C(=O)c5ccc(F)cc5)CC(=O)N4[C@H]3CO)cc2)cc1`: the “activity change, negative = cytotoxicity” value is -5.36%. Then `C[C@H](CO)N1C[C@H](C)[C@@H](CN(C)C(=O)Nc2ccc(F)cc2)OCc2ccccc2-c2c(n(C)c3ccccc23)C1=O`, with -5.84% [at 21 µM].

In the case of `COc1ccc2c3c([nH]c2c1)[C@@H](CO)N(C(=O)Cc1ccccc1)CC31CCN(C(=O)Cc2ccccc2)CC1`, the “activity change, negative = cytotoxicity” value was -4.6%. Consider `COc1ccc2c3c([nH]c2c1)[C@@H](CO)N(C(=O)c1cccc(F)c1)CC31CCN(C(=O)c2ccccc2)CC1`, for which the “activity change, negative = cytotoxicity” value is -4.87%. Then `CCC(=O)N1CC2(CCN(C(=O)Nc3ccccc3F)CC2)c2c([nH]c3cc(OC)ccc23)[C@H]1CO`, with -3.9%; and `CCC(=O)N1CC2(C1)CN(C(=O)Nc1ccccc1F)[C@H](CO)c1[nH]c3cc(OC)ccc3c12`, with 30.1%. `COc1cccc(-c2ccc3c(c2)[C@@H]2[C@@H](CCN2C(=O)C2CCCC2)[C@H](CO)N3)c1`: the “activity change, negative = cytotoxicity” value is -7.28%. Then `CN(C)c1ccc2c(c1)[C@@H]1C[C@@H](CC(=O)N3CCc4ccccc4C3)O[C@@H](CO)[C@@H]1O2`, with 25.9%. Then `O=C(c1ccc(F)cc1)N1CC(=O)N2[C@H](CO)[C@H](c3ccc(C#Cc4ccc(F)cc4)cc3)[C@H]2C1`, with -19.2%. In the case of `CCC(=O)N1CCC2(CC1)CN(Cc1cc(F)ccc1F)[C@@H](CO)c1[nH]c3cc(OC)ccc3c12`, the “activity change, negative = cytotoxicity” value was 14.9%. With `COc1cccc(C#Cc2ccc([C@H]3[C@@H](C#N)N(C(=O)C4CCCC4)[C@@H]3CO)cc2)c1`, the “activity change, negative = cytotoxicity” value is -17.4%. Consider `COc1ccccc1C#Cc1ccc([C@@H]2[C@H](C#N)N(C(=O)C3CCCC3)[C@H]2CO)cc1`, for which the “activity change, negative = cytotoxicity” value was -10.7%.

As to `COc1cccc(C#Cc2ccc([C@@H]3[C@@H](C#N)N(C(=O)C4CCCCC4)[C@H]3CO)cc2)c1`, the “activity change, negative = cytotoxicity” value is -18.6%. Then `COc1ccccc1C#Cc1ccc([C@H]2[C@@H](C#N)N(C(=O)C3CCCCC3)[C@H]2CO)cc1`, with -30.5%; and `COCC(=O)N1CC2(C1)CN(Cc1ccccc1F)[C@@H](CO)c1[nH]c3cc(OC)ccc3c12`, with 25.2% [at 21 µM]. Then `C[C@H](CO)N1C[C@H](C)[C@@H](CN(C)C(=O)C2CCCCC2)Oc2ncc(/C=C/c3ccccc3)cc2C1=O`, with 16.2%; and `O=C(C[C@H]1C=C[C@H](NC(=O)Cc2ccccn2)[C@H](CO)O1)NCCc1ccccc1`, with 18.1%.

For `C[C@H]1CN([C@@H](C)CO)S(=O)(=O)c2ccc(C#Cc3ccccc3)cc2O[C@@H]1CN(C)C(=O)C1CC1`, the “activity change, negative = cytotoxicity” value is 5.15%. As to `O=C(C[C@H]1C=C[C@@H](NC(=O)Nc2ccccc2F)[C@H](CO)O1)NCc1ccc(-c2ccccc2)cc1`, the “activity change, negative = cytotoxicity” value is -11.7%. Then `COc1ccccc1C#Cc1ccc2c(c1)[C@H]1NCC[C@H]1[C@@H](CO)N2`, with -5.66%; and `OC[C@@H]1Nc2ccc(C#Cc3cccc(F)c3)cc2[C@@H]2NCC[C@H]12`, with 3.72%.

For `O=C(c1ccccc1F)N1CC[C@H]2[C@H](CO)Nc3ccc(C#Cc4ccc(F)cc4)cc3[C@H]21`, the “activity change, negative = cytotoxicity” value was -4.6%. Then `O=C(c1cccc(F)c1)N1CC[C@H]2[C@H](CO)Nc3ccc(C#Cc4cccc(F)c4)cc3[C@H]21`, with -5.55%. Then `COc1ccc(CN2C[C@@H](C)[C@H](OC)CN(C)C(=O)c3ccc(NC(=O)c4nc5ccccc5s4)cc3OC[C@H]2C)cc1`, with 13.7%; and `CCCN(C)C[C@@H]1Oc2cc(C#Cc3ccccc3)ccc2S(=O)(=O)N([C@@H](C)CO)C[C@@H]1C`, with -10.6%.

For the compound `COc1cccc(NC(=O)N2[C@@H](CO)[C@H](c3ccccc3)[C@@H]2CNCC(C)C)c1`, the “activity change, negative = cytotoxicity” value was -1.48%. Then `O=C(c1cccc(F)c1)N1CC(=O)N2[C@H](CO)[C@H](c3ccc(-c4cccnc4)cc3)[C@H]2C1`, with -1.35%. As for `CO[C@H]1CN(C)C(=O)c2cc(NC(=O)c3cc(C)on3)ccc2OC[C@H](C)N(C(=O)C2CC2)C[C@H]1C`, the “activity change, negative = cytotoxicity” value is -7.36%. Then `COc1ccc2c3c(n(C)c2c1)[C@@H](CO)N(C(=O)C1CC1)CC31CN(C(=O)Nc2cccc(F)c2)C1`, with 8.97%; and `C[C@H](CO)N1C[C@H](C)[C@@H](CN(C)C(=O)c2ccccc2F)Oc2ncc(C#Cc3cccc(F)c3)cc2C1=O`, with 13.4%.

As to `COCC#Cc1ccc([C@H]2[C@H](CO)N3C(=O)CN(C(=O)CN4CCOCC4)C[C@@H]23)cc1`, the “activity change, negative = cytotoxicity” value was 5.71%. With `COc1ccc(C#Cc2ccc3c(c2)[C@@H]2[C@@H](CCN2C(=O)C2CCCC2)[C@H](CO)N3)cc1`, the “activity change, negative = cytotoxicity” value is 0.018% [at 21 µM]. Regarding `CC(C)(C)[S@@](=O)N1Cc2cc(C(=O)NCCN3CCCCC3)nc(-c3cccc(-c4ccc(C#N)cc4)c3)c2[C@H]1CCO`, the “activity change, negative = cytotoxicity” value was -27.2% [at 21 µM]. As to `CN1CCN(C(=O)C[C@H]2C[C@@H]3c4cc(NC(=O)Nc5ccc(C(F)(F)F)cc5)ccc4O[C@@H]3[C@@H](CO)O2)CC1`, the “activity change, negative = cytotoxicity” value is 23.3%. Then `COCC(=O)N1CC2(C1)CN(C(=O)CN1CCOCC1)[C@@H](CO)c1c2c2ccc(OC)cc2n1C`, with -17.1%; and `CCCN(C)C[C@H]1Oc2cc(C#Cc3cccnc3)ccc2S(=O)(=O)N([C@H](C)CO)C[C@H]1C`, with -14.6%. Then `CO[C@H]1CN(C)C(=O)c2ccc(NC(=O)CC(F)(F)F)cc2OC[C@@H](C)N(CC2CC2)C[C@H]1C`, with 45.9% [at 21 µM]; and `CCCC#Cc1ccc2c(c1)O[C@H](CN(C)C(=O)Nc1ccc(OC)cc1)[C@H](C)CN([C@H](C)CO)S2(=O)=O`, with 4.59%; and `N#Cc1ccc(-c2ccc3c(c2)[C@@H]2[C@@H](CCN2C(=O)C2CCC2)[C@@H](CO)N3)cc1`, with 6.07%. Then `COc1ccc2c3c([nH]c2c1)[C@@H](CO)N(C(C)=O)CC31CN(C(=O)CN2CCOCC2)C1`, with 1.53%.

Regarding `COc1ccc(CN2CC3(C2)CN(Cc2ccc4c(c2)OCO4)[C@H](CO)c2[nH]c4cc(OC)ccc4c23)cc1`, the “activity change, negative = cytotoxicity” value was -18.4%. For the compound `COc1ccc(CN2CC3(CN(C(C)=O)C3)c3c([nH]c4cc(OC)ccc34)[C@@H]2CO)cc1`, the “activity change, negative = cytotoxicity” value is 3.59%. Then `COc1ccc2c3c([nH]c2c1)[C@@H](CO)N(C(=O)CN(C)C)CC31CCN(CC2CCCCC2)CC1`, with -23.6%; and `CO[C@H]1CN(C)C(=O)c2cc(NC(=O)c3ccccc3F)ccc2OC[C@H](C)N(C)C[C@H]1C`, with -21.2%; and `COc1ccccc1CNC(=O)C[C@H]1C[C@@H]2c3cc(NC(=O)Nc4ccc(C(F)(F)F)cc4)ccc3O[C@@H]2[C@H](CO)O1`, with -37.6%.
